Source: ChEMBL document CHEMBL3988442, “University of Dundee, Small-Polar-MMV Screening Library” (2021)
For some of these results: Potency and affinity values are given separately.

How the values were obtained:
Parameters in all cases: scale not given: direction of the effect not stated beside the values
[1] = target: Protein translocase subunit SecA (Escherichia coli (strain K12)) (UniProt P10408); assay: Assay to Identify E. coli SecA ATPase Inhibitors; format: functional; details: 30 µM
[2] = target: T1, Ubiquitin-activating enzyme e1, putative (Leishmania donovani (strain BPK282A1)) (UniProt E9BSI1); assay: Leishmania donovani Ubiquitin Activating Enzyme (LdE1); format: functional; details: 30 µM
T1 sequence (whole entry): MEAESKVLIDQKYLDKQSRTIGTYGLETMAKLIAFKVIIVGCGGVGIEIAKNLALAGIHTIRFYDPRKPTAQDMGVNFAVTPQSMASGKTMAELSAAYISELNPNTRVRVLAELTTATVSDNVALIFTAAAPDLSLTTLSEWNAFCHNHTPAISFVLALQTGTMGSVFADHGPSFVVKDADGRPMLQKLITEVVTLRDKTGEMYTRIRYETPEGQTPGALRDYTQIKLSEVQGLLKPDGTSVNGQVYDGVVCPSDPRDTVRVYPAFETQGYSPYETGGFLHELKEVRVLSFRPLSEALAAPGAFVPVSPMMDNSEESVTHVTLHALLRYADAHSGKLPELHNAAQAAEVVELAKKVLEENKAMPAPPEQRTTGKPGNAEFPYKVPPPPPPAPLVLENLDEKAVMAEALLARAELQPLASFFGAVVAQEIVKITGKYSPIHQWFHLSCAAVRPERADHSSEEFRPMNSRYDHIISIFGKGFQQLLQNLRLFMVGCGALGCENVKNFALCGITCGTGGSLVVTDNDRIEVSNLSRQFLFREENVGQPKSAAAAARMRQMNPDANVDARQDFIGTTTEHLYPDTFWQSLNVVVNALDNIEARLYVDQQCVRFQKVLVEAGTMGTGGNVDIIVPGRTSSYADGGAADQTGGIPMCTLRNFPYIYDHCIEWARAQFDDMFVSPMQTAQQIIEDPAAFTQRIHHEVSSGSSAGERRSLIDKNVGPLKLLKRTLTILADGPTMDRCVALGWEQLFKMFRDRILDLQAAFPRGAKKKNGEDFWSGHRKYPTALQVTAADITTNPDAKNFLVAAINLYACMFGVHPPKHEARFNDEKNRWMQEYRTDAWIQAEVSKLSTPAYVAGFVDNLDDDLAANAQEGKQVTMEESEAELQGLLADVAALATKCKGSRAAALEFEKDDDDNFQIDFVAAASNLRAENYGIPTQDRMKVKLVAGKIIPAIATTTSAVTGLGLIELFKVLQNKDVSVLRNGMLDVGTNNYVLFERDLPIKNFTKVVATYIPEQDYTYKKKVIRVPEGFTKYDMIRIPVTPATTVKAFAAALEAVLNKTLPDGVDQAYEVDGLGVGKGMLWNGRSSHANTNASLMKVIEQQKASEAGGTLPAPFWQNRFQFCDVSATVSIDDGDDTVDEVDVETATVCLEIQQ

[3] = target: Sialic acid-binding Ig-like lectin 9 (Homo sapiens) (UniProt Q9Y336); assay: Hs-Siglec9 ALPHAscreen SOP 20170721; details: 10 µM
Sialic acid-binding Ig-like lectin 9 (Homo sapiens), sequence (Q9Y336 whole entry): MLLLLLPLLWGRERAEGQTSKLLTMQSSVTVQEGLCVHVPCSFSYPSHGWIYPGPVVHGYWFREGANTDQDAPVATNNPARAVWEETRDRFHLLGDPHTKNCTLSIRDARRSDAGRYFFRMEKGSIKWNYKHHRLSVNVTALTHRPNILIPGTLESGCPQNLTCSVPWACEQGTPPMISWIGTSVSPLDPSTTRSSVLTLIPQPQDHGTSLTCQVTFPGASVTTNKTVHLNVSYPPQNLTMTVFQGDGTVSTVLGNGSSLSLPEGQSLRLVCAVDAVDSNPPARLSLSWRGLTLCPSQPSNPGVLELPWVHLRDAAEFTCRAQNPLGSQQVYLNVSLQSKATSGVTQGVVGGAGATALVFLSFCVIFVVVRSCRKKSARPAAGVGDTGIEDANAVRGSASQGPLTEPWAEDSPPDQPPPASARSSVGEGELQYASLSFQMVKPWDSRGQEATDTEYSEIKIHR

[4] = tested on: Trypanosoma cruzi; assay: Trypanosoma cruzi phosphomannomutase and mannose-1-phosphate guanylyltransferase assay; format: functional; details: 10 µM
[5] = target: T2, Arginase-2, mitochondrial (Homo sapiens) (UniProt P78540); assay: in vitro enzyme assay to detect the production of urea directly proportional to the activity of Arginase II; format: functional; details: 33.3 µM; also: in the data most compounds retested in dose-response had high values
T2 sequence (whole entry): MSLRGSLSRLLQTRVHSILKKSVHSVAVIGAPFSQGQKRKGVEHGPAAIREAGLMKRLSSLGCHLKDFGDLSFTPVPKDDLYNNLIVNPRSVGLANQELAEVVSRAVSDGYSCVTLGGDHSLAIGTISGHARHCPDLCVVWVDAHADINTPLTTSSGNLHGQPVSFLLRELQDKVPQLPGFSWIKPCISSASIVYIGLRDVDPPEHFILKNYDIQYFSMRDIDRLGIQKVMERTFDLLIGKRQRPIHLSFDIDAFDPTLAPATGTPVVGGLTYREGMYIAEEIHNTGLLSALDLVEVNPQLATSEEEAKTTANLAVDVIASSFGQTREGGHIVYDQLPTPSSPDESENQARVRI

[6] = target: T3, Proteasome subunit beta (Trypanosoma cruzi) (UniProt O96673); assay: Trypanosoma cruzi proteasome chymotrypsin-like activity (TcProtChymo) assay.; also: in the data most compounds retested in dose-response had high values; format: functional; details: 9.37 µM
T3 sequence (whole entry): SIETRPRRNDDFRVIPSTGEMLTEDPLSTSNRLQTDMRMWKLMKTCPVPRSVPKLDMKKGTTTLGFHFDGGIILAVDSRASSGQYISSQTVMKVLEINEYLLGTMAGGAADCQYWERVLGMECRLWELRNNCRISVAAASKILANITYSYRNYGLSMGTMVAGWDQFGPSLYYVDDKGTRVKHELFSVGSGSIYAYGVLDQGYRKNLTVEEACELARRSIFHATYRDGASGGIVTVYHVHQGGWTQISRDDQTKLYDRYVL

[7] = species on record: Homo sapiens; assay: To identify inhibition of the IFN signalling (Jak-Stat) pathway via expression of an eGFP reporter gene under the control of an IFN-stimulated response element (ISRE) containing MxA promoter.; format: functional; details: 30 µM
[8] = target: T4, Tyrosyl-tRNA synthetase, putative (Trypanosoma cruzi (strain CL Brener)) (UniProt Q4DSP6); assay: Trypanosoma cruzi tyrosyl tRNA synthetase (TcYRS) _High Tyrosine SOP; format: functional; details: 30 µM; also: in the data most compounds retested in dose-response had high values
T4 sequence (whole entry): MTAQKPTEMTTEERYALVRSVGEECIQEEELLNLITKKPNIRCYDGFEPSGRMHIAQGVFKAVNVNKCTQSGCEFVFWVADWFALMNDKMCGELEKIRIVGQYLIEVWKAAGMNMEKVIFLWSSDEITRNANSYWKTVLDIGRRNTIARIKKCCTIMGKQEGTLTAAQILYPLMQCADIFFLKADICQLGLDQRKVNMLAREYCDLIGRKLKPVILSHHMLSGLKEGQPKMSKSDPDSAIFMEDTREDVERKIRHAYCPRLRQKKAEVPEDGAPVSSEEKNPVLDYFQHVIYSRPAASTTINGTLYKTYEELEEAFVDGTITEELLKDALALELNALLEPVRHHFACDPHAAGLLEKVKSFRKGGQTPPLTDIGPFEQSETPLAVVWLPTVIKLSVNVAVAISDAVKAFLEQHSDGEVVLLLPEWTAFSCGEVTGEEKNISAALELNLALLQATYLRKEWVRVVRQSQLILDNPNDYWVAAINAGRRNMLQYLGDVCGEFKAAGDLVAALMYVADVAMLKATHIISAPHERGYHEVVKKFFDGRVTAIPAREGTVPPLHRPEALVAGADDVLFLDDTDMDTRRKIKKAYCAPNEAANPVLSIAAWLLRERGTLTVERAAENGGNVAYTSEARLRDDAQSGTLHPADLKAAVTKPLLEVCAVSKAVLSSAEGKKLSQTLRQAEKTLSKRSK

[9] = target: T4, Tyrosyl-tRNA synthetase, putative (Trypanosoma cruzi (strain CL Brener)); assay: Trypanosoma cruzi tyrosyl tRNA synthetase (TcYRS) SOP; format: functional; details: 30 µM
[10] = target: Chromo domain-containing protein 1 (Saccharomyces cerevisiae (strain ATCC 204508 / S288c) (Baker's yeast)) (UniProt P32657); assay: ScCHD-1 Enzyme Inhibition Assay; format: functional; details: 30 µM; also: in the data most compounds retested in dose-response had high values
Chromo domain-containing protein 1 (Saccharomyces cerevisiae (strain ATCC 204508 / S288c) (Baker's yeast)), sequence (P32657 whole entry, the tested form may be a part): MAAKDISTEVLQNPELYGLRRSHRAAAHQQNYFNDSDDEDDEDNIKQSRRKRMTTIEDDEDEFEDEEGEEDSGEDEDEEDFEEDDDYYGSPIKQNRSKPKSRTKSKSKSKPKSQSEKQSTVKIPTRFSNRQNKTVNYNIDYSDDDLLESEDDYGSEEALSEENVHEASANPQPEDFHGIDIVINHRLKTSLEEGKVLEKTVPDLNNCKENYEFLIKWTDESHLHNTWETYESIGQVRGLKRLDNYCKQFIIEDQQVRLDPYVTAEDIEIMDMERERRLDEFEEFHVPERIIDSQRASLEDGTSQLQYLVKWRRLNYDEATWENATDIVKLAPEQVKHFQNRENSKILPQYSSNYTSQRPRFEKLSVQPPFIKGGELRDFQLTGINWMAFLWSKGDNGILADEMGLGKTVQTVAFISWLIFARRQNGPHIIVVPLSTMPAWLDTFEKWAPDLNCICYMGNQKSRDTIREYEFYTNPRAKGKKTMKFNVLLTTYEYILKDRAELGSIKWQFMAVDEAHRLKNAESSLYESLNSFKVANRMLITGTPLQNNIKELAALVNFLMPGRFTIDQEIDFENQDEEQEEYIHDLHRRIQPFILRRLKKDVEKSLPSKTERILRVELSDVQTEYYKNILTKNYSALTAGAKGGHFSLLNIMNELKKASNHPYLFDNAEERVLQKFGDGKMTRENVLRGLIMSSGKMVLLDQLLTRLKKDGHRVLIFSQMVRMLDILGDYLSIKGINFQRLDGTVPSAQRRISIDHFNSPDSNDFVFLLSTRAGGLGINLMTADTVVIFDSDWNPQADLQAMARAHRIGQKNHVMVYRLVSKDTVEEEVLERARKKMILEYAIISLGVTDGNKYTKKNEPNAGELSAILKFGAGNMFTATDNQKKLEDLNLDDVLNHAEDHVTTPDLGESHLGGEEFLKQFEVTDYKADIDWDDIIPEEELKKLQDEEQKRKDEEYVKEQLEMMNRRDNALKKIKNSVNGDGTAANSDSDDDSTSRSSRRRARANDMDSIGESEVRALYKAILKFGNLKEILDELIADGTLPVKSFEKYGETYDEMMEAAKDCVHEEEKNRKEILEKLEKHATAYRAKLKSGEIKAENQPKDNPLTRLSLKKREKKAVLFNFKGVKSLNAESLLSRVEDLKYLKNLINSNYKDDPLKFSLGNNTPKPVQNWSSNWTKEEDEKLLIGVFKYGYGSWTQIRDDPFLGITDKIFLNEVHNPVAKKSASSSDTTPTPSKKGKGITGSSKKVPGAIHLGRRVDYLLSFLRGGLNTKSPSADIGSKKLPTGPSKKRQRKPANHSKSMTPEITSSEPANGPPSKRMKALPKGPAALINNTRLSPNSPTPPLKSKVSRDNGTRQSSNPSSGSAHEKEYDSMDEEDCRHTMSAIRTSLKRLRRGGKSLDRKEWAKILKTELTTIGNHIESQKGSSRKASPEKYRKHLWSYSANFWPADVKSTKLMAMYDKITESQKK

Protein translocase subunit SecA (Escherichia coli (strain K12)), sequence (P10408 whole entry): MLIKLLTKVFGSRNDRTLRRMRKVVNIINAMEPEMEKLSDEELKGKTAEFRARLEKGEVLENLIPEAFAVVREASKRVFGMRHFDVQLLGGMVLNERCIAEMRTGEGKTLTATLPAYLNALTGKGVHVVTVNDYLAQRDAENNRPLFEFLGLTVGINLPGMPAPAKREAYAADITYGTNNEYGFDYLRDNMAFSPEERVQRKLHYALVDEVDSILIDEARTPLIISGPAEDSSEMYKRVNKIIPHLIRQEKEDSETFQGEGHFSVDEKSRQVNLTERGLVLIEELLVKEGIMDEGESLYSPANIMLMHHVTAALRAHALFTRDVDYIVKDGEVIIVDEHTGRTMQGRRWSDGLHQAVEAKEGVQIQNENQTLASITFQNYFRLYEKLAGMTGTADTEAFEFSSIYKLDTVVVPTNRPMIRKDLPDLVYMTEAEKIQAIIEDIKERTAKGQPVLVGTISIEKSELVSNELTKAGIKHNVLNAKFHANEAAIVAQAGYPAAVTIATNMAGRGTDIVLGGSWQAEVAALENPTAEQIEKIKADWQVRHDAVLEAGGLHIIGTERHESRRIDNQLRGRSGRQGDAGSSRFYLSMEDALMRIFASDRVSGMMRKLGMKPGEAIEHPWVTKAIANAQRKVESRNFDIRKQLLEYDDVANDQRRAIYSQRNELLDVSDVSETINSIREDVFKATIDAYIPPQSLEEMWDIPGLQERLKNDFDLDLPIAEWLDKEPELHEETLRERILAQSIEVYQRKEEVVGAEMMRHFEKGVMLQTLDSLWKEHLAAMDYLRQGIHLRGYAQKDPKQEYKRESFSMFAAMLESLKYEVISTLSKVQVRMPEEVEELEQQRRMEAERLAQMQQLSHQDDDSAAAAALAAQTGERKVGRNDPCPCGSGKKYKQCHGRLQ

`NC(=O)CC1CCN(C(=O)NCc2ccccc2-n2cccn2)CC1` showed a Percent Effect [1] of -5.04%, a Percent Effect [2] of 21.3% and a Percent Effect [3] of 5.25%. The Percent Effect [4] was -0.602%, the Percent Effect [5] was -1.77% and the Percent Effect [6] was 9.41%. The Percent Effect [7] was 15%, the Percent Effect [8] was 7.89% and the Percent Effect [9] was 15.4%. The Percent Effect [10] was -10.3%.

`CCc1ccc(O)c(C(=O)NC2CCN(Cc3ccncc3)CC2)c1` was tested, and the Percent Effect [1] was -1.01%, the Percent Effect [2] was 12.8% and the Percent Effect [3] was -9.09%. It also gave a Percent Effect [4] of -4.98%, a Percent Effect [5] of 1.64% and a Percent Effect [6] of 5.55%. For the same compound, the Percent Effect [7] was 44.9%, the Percent Effect [8] was 1.44% and the Percent Effect [9] was 8.43%. For the same compound, the Percent Effect [10] was -6.65%.

For `CCn1cc(NC(=O)NCc2ccc(CN3CCOCC3)cc2)cn1`, the Percent Effect [1] was 0.918%, the Percent Effect [2] was 13% and the Percent Effect [3] was 16%. The Percent Effect [4] was -7.28%, the Percent Effect [5] was -6.35% and the Percent Effect [6] was 10%. The Percent Effect [7] was 24.2%, the Percent Effect [8] was 4.9% and the Percent Effect [9] was 11.8%. It also gave a Percent Effect [10] of -1.62%.

With `Cc1[nH]ccc1C(=O)N1CCCC(c2nccn2Cc2cscn2)C1` (stereo not given) the Percent Effect [1] was -7.46%, the Percent Effect [2] was -5.41% and the Percent Effect [3] was 27.9%. It also gave a Percent Effect [4] of 9.99%, a Percent Effect [5] of 57% and a Percent Effect [6] of 15.2%. The Percent Effect [7] was 8.11%, the Percent Effect [8] was 7.98% and the Percent Effect [9] was 17.1%. The Percent Effect [10] was -3.33%.
